Assay results: PubChem BioAssay AID1445 (SRMLSC, 2008)
Hit rate of the full screen: of about 220,000 compounds, about 910 (0.41%) were called active.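 The calls were made as follows: active = primary inhibition above the hit cutoff, then over 50% inhibition at one or more dose response concentrations (cut at about 23% in these data, passing the limit was not always enough); inconclusive = conflicting primary data, or primary hits not chosen for dose response; inactive = low primary inhibition, or under 50% at every dose.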 The full list was thinned out, with actives kept by preference. Entries with a potency or affinity are not part of this list.

molecular target: Aminopeptidase N (Plasmodium falciparum (isolate 3D7)) (UniProt O96935); experiment: malaria alanyl aminopeptidase activity blockers – biochemical, fluorogenic H-Leu-NHMec substrate, 1536-well (AID 1445); settings: recombinant M1AAP, H-Leu-NHMec fluorogenic kinetic assay; at 30 µM, hits give high values unless noted;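 also: plate controls were DMSO full reaction for no effect and no enzyme background for full effect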
Sequence (O96935 whole entry, looked up): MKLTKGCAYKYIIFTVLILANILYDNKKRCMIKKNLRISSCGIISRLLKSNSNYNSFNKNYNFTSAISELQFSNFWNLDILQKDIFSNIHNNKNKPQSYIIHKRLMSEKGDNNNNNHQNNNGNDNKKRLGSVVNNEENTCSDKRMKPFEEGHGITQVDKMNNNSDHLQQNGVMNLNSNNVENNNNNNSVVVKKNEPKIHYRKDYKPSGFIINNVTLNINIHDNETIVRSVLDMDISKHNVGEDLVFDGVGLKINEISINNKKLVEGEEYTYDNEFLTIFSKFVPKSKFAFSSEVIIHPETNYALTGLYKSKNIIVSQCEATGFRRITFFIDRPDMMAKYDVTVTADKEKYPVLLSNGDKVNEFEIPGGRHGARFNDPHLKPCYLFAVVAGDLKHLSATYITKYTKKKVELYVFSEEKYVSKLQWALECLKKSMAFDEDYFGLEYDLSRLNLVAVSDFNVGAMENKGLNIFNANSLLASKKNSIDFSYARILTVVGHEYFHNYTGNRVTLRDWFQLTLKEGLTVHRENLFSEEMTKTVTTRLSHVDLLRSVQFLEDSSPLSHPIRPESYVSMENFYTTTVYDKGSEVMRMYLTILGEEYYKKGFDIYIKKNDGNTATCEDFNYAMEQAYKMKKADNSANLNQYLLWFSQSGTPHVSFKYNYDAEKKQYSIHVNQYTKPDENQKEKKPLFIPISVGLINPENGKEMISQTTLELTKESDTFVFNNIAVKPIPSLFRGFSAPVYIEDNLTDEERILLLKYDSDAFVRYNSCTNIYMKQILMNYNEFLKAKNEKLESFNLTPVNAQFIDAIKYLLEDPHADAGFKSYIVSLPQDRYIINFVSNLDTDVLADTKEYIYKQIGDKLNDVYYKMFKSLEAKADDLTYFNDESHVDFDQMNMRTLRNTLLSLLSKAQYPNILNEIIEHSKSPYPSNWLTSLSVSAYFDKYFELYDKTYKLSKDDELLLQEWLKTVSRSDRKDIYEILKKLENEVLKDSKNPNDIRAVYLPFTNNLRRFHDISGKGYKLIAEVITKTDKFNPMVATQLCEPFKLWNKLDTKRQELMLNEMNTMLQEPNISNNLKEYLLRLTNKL

Row | Structure (SMILES) | inhibition
1 | Cc1ccc(-c2csc3ncnc(SCC(=O)O)c23)cc1 | -4.79% (inactive)
2 | Cn1c(CNc2ccccc2O)nc2ccccc21 | 25% (active)
3 | Cc1ccc(OCc2ccc(C(=O)Nc3nc4ccccc4n3Cc3ccccc3)o2)c([N+](=O)[O-])c1 | 4.13% (inactive)
4 | O=C(O)c1ccc(NS(=O)(=O)c2ccc3c(c2)OCCO3)cc1 | 7.45% (inactive)
5 | Cc1nn(-c2ccccc2)c(Cl)c1C(=O)N(C)c1nc(-c2ccc(F)cc2)cs1 | -3.58% (inactive)
6 | CC1CCCCN1C(=O)COc1ccc2ccc(=O)oc2c1 (stereo not given) | -2.26% (inactive)
7 | O=S(=O)(Nc1nc2ccccc2nc1Cl)c1ccccc1 | 7.23% (inactive)
8 | Oc1ccccc1CNc1cnc2ccccc2c1 | 9.27% (inactive)
9 | C=C1CCN([C@@H](C)C(=O)NCc2ccc(OC)cc2)S(=O)(=O)c2ccccc21 | 6.29% (inactive)
10 | CC1(C)Oc2ccc3ccc(=O)oc3c2/C(=C/N)C1=O | 8.41% (inactive)
11 | CC1(C)CC(=O)c2sc(NS(=O)(=O)c3ccc(F)cc3)nc2C1 | 5.81% (inactive)
12 | COc1ccc(C2CC(c3ccccc3)=NN2c2ccc(S(N)(=O)=O)cc2)cc1 (stereo not given) | 22.3% (inactive)
13 | CCOC(=O)Cc1nnc(NC(=O)C(CC)Sc2nc(C)cc(=O)[nH]2)s1 (stereo not given) | 11% (inactive)
14 | O=C(N/N=C/c1ccc(-c2cccc([N+](=O)[O-])c2)o1)c1ccccc1O | -18.1% (inactive)
15 | C=CCn1c(COc2ccc(Cl)cc2)nnc1SCC(=O)N/N=C/c1ccccc1 | 0.22% (inactive)
16 | O=C(C(=O)N1CCCc2ccccc21)c1cn(CC(=O)N2CCOCC2)c2ccccc12 | 1.02% (inactive)
17 | Clc1cccc(-c2ccc(CNCCCN3CCOCC3)o2)c1 | 2.45% (inactive)
18 | COc1cc2nc(C3CCC3)n(NC(=O)c3ccco3)c(=O)c2cc1OC | 11.3% (inactive)
19 | CC(c1cccs1)N(Cc1ccco1)C(=S)Nc1ccc(F)c(Cl)c1 (stereo not given) | 4.95% (inactive)
20 | Cc1ccccc1Cn1nnc2c1C(=O)c1ccccc1C2=O | -4.07% (inactive)

Row | Structure (SMILES) | inhibition
21 | CCOC(=O)c1ccc(NC(=O)COc2ccc(S(=O)(=O)N3CCCC3)cc2)cc1 | 10.4% (inactive)
22 | CCOCCCNCc1cccc(OCc2ccc(F)cc2)c1 | -0.98% (inactive)
23 | Cc1c(Cc2ccccc2)c(=O)oc2cc(OC(=O)c3ccccc3)ccc12 | 1.43% (inactive)
24 | O=P(Cc1cc(Br)cc(Br)c1OCCO)(c1ccccc1)c1ccccc1 | 5.71% (inactive)
25 | COC(=O)c1ccc(-c2ccc(/C=N/N3C(=O)C4C5C=CC(C6CC56)C4C3=O)o2)cc1 (stereo not given) | 4.36% (inactive)
26 | N#CCCN1CCN(C(=S)c2ccc(-c3ccc(Cl)c(Cl)c3)o2)CC1 | 7.98% (inactive)
27 | CCCOC(=O)CSc1nc(N)c(C#N)c(-c2ccco2)c1C#N | 8.7% (inactive)
28 | NC(=O)c1ccccc1N/C=C1\CCCCC1=O | 10.2% (inactive)
29 | O=C(O)c1cc(-c2ccco2)nc2cc3ccccc3cc12 | 15.5% (inactive)
30 | COc1ccc(CN(C)CC(=O)Nc2ccccc2-c2ccccc2)c(OC)c1 | 6.36% (inactive)
31 | O=C(CNC(=S)N(CCCN1CCOCC1)Cc1cccs1)NC1CCCC1 | 5.27% (inactive)
32 | Cc1ccc(S(=O)(=O)c2c(C)nn(C(C)(C)C)c2OC(=O)c2ccc(Br)o2)cc1 | 19.6% (inactive)
33 | Cn1nnnc1Sc1c(Cl)cccc1[N+](=O)[O-] | -3.63% (inactive)
34 | CC(C)C(=O)NC(=S)Nc1ccc(S(=O)(=O)Nc2nccs2)cc1 | 2.01% (inactive)
35 | Cn1c(=O)c(C(=O)COC(=O)c2cc(-c3ccccc3)nc3ccccc23)c(N)n(Cc2ccccc2)c1=O | 3.89% (inactive)
36 | CC(/C=C1\SC(=S)N(NC(=O)c2ccncc2)C1=O)=C\c1ccccc1 | 13.9% (inactive)
37 | CSc1n[nH]c(NC(C)=O)n1 | 2.22% (inactive)
38 | O=C(NCc1ccc2c(c1)OCO2)C1CCCN(S(=O)(=O)c2cccc3cccnc23)C1 (stereo not given) | 18.6% (inactive)
39 | Clc1ccc(CN2C3=NCCN3c3ccccc32)cc1 | 7.94% (inactive)
40 | O=C(O)CCCC(=O)N1N=C(c2ccccc2)CC1c1cccs1 (stereo not given) | -2.7% (inactive)

Row | Structure (SMILES) | inhibition
41 | O=C(O)CSCC(=O)Nc1ccc(-c2nc3ccccc3s2)cc1 | 7.28% (inactive)
42 | COCCCN(C(=O)c1cc2c(s1)CCC2)c1c(N)n(Cc2ccccc2)c(=O)[nH]c1=O | -2.38% (inactive)
43 | Cc1ccc(C(=O)NC2CCN(CC(=O)NCc3cccs3)CC2)cc1 | 15.8% (inactive)
44 | Cn1nc(C(=O)Nc2sc3c(c2C#N)CCCC3)ccc1=O | 4.41% (inactive)
45 | CC(C)N(C(=O)CSc1nnc(Cc2ccc3c(c2)OCO3)n1C)C(C)C | -1.85% (inactive)
46 | O=C(Nc1scc(-c2ccccc2)c1C(=O)O)c1ccco1 | 13.6% (inactive)
47 | O=S(=O)(NC1CCCC1)c1ccc(S(=O)(=O)N2CCCN(Cc3ccccc3)C2)cc1 | 0.63% (inactive)
48 | COC(=O)c1cccc(Nc2nc(-c3cccnc3)nc3ccccc23)c1 | 0.67% (inactive)
49 | CC(C(=O)c1c[nH]c(C(=O)N=CN(C)C)c1)c1ncc(C(F)(F)F)cc1Cl (stereo not given) | 0.78% (inactive)
50 | COC(=O)CCC(=O)N1CCOCCOCCOCC1 | 3.89% (inactive)
51 | N/C(=N\OC(=O)CCCOc1ccccc1)c1ccc(Br)cc1 | 5.3% (inactive)
52 | O=C(O)c1ccc(COc2ccccc2/C=C2\NC(=O)N(Cc3ccccc3)C2=O)cc1 | -0.49% (inactive)
53 | N/C(=N\OC(=O)CCCOc1ccccc1)c1ccc([N+](=O)[O-])cc1 | 6.54% (inactive)
54 | CCC1=NN2C(=N)/C(=C\c3ccc(OCc4cc(=O)n5nc(CC)sc5n4)c(OC)c3)C(=O)N=C2S1 | 32.8% (inactive)
55 | Cc1c(N/C=C/C(=O)c2ccc(Cl)cc2)c(=O)n(-c2ccccc2)n1C | 4.02% (inactive)
56 | COc1ccc(CCNC(=O)c2cc(-c3ccc(C)c(C)c3O)n[nH]2)cc1OC | 0.7% (inactive)
57 | CC(NC(=O)CN(C1CCCCC1)S(C)(=O)=O)c1ccccc1 (stereo not given) | 2.9% (inactive)
58 | O=C(NCCc1nc2ccccc2[nH]1)/C(=C/c1ccco1)NC(=O)c1ccc(Br)cc1 | 3.21% (inactive)
59 | COc1ccc(NC(=O)CN2C(=O)c3ccccc3Sc3ccc(C(=O)N4CCOCC4)cc32)c(OC)c1 | 9.02% (inactive)
60 | C=CCN1C(=O)/C(=c2\sc3nc(=O)c(Cc4ccc(OC)c(OC)c4)nn3c2=O)c2ccccc21 | 11.6% (inactive)
